# Reference: PubChem BioAssay (EPA / NIEHS)
# The source made the active and inactive calls. Rule for the calls: active = hit-call score of the fitted dose curve at least 0.9, where 1 is the maximum; inactive = score below 0.9.
# Columns and labels:
# Conditions in all cases: mRNA level, 48 h; actives raise or lower the signal
# BCL2L11 (gene 10018) = assay: LTEA_HepaRG_BCL2L11: Life Technologies and Expression Analysis (LTEA) Assay for Bcl-2 (BCL2L11) gene using HepaRG (AID 2283473)
# Outline: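 Differentiated human HepaRG cells in serum-free induction medium were exposed in duplicate for 48 h to eight concentrations (top 100 uM, half-log steps, 0.5% DMSO). BCL2L11 mRNA was quantified by TaqMan qRT-PCR, normalized to ACTB/GAPDH/POLR2A, bidirectional fit versus DMSO.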
# [1] = read-out: Apolipoprotein A-V (APOA5) gene, APOA5 (gene 116519); assay: LTEA_HepaRG_APOA5: Life Technologies and Expression Analysis (LTEA) Assay for Apolipoprotein A-V (APOA5) gene using HepaRG (AID 2283474)
# Outline: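 Differentiated human HepaRG cells were exposed in duplicate for 48 h to eight half-log concentrations from 100 uM in 0.5% DMSO. APOA5 mRNA was quantified by TaqMan qRT-PCR, normalized to ACTB, GAPDH and POLR2A, and fitted bidirectionally against DMSO.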
# [2] = read-out: Bcl-2 (BID) gene, BID (gene 637); assay: LTEA_HepaRG_BID: Life Technologies and Expression Analysis (LTEA) Assay for Bcl-2 (BID) gene using HepaRG (AID 2283476)
# Outline: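 Transcript levels of BID, measured by qRT-PCR and normalized to three housekeeping genes, were fitted bidirectionally against DMSO controls. Cells were HepaRG, dosed 48 h at up to 100 uM.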
# [3] = read-out: Cytochrome P450 (CYP24A1), CYP24A1 (gene 1591); assay: LTEA_HepaRG_CYP24A1: Life Technologies and Expression Analysis (LTEA) Assay for Cytochrome P450 (CYP24A1) using HepaRG (AID 2283478)
# Outline: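 Differentiated HepaRG cells, pre-cultured 48 h, were exposed in duplicate for 48 h in serum-free induction medium to 8 half-log concentrations (top 100 uM, 0.5% DMSO). CYP24A1 mRNA was quantified by TaqMan qRT-PCR, normalized to ACTB/GAPDH/POLR2A, fitted bidirectionally versus DMSO.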
# [4] = read-out: Cytochrome P450 (CYP1A2), CYP1A2 (gene 1544); assay: LTEA_HepaRG_CYP1A2: Life Technologies and Expression Analysis (LTEA) Assay for Cytochrome P450 (CYP1A2) using HepaRG (AID 2283479)
# Outline: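 Differentiated human HepaRG cells in serum-free induction medium were exposed in duplicate for 48 h to 8-point half-log concentrations up to 100 uM in 0.5% DMSO. CYP1A2 mRNA measured by qRT-PCR, normalized to ACTB, GAPDH, POLR2A; bidirectional fit vs DMSO.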
# [5] = read-out: cysteine-aspartic acid protease (CASP8), CASP8 (gene 841); assay: LTEA_HepaRG_CASP8: Life Technologies and Expression Analysis (LTEA) Assay for cysteine-aspartic acid protease (CASP8) using HepaRG (AID 2283480)
# Outline: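 Differentiated human HepaRG cells, plated 48 h then switched to serum-free induction medium, were exposed in duplicate for 48 h to 8 half-log concentrations up to 100 uM in 0.5% DMSO. CASP8 mRNA was quantified by qRT-PCR, normalized to ACTB/GAPDH/POLR2A.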
# [6] = read-out: Cytochrome P450 (CYP2B6), CYP2B6 (gene 1555); assay: LTEA_HepaRG_CYP2B6: Life Technologies and Expression Analysis (LTEA) Assay for Cytochrome P450 (CYP2B6) using HepaRG (AID 2283481)
# Outline: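 Differentiated HepaRG cells, serum-free induction medium, exposed 48 h in duplicate to 8-point half-log concentrations from 100 uM in 0.5% DMSO. CYP2B6 mRNA by qRT-PCR, normalized to ACTB, GAPDH, POLR2A; bidirectional fit versus DMSO.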
# [7] = read-out: Cytochrome P450 2C19 (Homo sapiens) (UniProt P33261); assay: LTEA_HepaRG_CYP2C19: Life Technologies and Expression Analysis (LTEA) Assay for CYP2C19 using HepaRG (AID 2283482)
# Outline: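 Differentiated human HepaRG cells were exposed for 48 h in serum-free induction medium to 8 concentrations (top 100 uM, half-log steps, 0.5% DMSO). CYP2C19 mRNA was measured by qRT-PCR, normalized to ACTB/GAPDH/POLR2A, and fitted bidirectionally against DMSO.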
# CYP2C8 (gene 1558) = assay: LTEA_HepaRG_CYP2C8: Life Technologies and Expression Analysis (LTEA) Assay for CYP2C8 using HepaRG (AID 2283483)
# Outline: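 Differentiated human HepaRG cells were exposed for 48 h in serum-free induction medium to eight half-log concentrations up to 100 uM in 0.5% DMSO, in duplicate. CYP2C8 mRNA was measured by TaqMan qRT-PCR, normalized to ACTB, GAPDH and POLR2A, and fitted bidirectionally against DMSO.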
# CYP2C9 (gene 1559) = assay: LTEA_HepaRG_CYP2C9: Life Technologies and Expression Analysis (LTEA) Assay for CYP2C9 using HepaRG (AID 2283484)
# Outline: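 Differentiated human HepaRG cells were exposed 48 h in serum-free induction medium to eight half-log concentrations up to 100 uM in 0.5% DMSO. CYP2C9 mRNA was measured by qRT-PCR, normalized to ACTB, GAPDH and POLR2A, and fitted bidirectionally against DMSO.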
# CYP4A11 (gene 1579) = assay: LTEA_HepaRG_CYP4A11: Life Technologies and Expression Analysis (LTEA) Assay for CYP4A11 using HepaRG (AID 2283486)
# Outline: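 Differentiated HepaRG cells, serum-free induction medium, exposed 48 h in duplicate to 8-point half-log series from 100 uM in 0.5% DMSO. CYP4A11 mRNA measured by qRT-PCR, normalized to ACTB, GAPDH, POLR2A; bidirectional fit versus DMSO.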
# [8] = read-out: Cytochrome P450 3A4 (Homo sapiens) (UniProt P08684); assay: LTEA_HepaRG_CYP3A4: Life Technologies and Expression Analysis (LTEA) Assay for CYP3A4 using HepaRG (AID 2283487)
# Outline: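 Differentiated HepaRG cells in serum-free induction medium exposed in duplicate for 48 h to 8 half-log concentrations up to 100 uM in 0.5% DMSO. CYP3A4 mRNA measured by qRT-PCR normalized to ACTB, GAPDH and POLR2A; bidirectional fit versus DMSO.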
# [9] = read-out: DNA damage-inducible transcript 3 (DDIT3), DDIT3 (gene 1649); assay: LTEA_HepaRG_DDIT3: Life Technologies and Expression Analysis (LTEA) Assay for DNA damage-inducible transcript 3 (DDIT3) using HepaRG (AID 2283488)
# Outline: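 HepaRG plated 48 h, switched to serum-free induction medium, dosed 48 h (100 uM top, half-log, 8 pts, 0.5% DMSO, n=2); RNA isolated; DDIT3 by qRT-PCR; bidirectional curve fit vs DMSO.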
# [10] = read-out: Pro-epidermal growth factor (Homo sapiens) (UniProt P01133); assay: LTEA_HepaRG_EGF: Life Technologies and Expression Analysis (LTEA) Assay for Epidermal growth factor (EGF) using HepaRG (AID 2283489)
# Outline: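 Differentiated human HepaRG cells, plated 48 h then switched to serum-free induction medium, were exposed for 48 h to test chemicals (8-point half-log series, top 100 uM, 0.5% DMSO). EGF mRNA was quantified by qRT-PCR, normalized to ACTB, GAPDH, POLR2A.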
# [11] = read-out: Cytochrome P450 3A7 (Homo sapiens) (UniProt P24462); assay: LTEA_HepaRG_CYP3A7: Life Technologies and Expression Analysis (LTEA) Assay for CYP3A7 using HepaRG (AID 2283492)
# Outline: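 HepaRG cells plated 48 h, then dosed in serum-free induction medium for 48 h at 8 concentrations (top 100 uM, half-log steps, 0.5% DMSO). CYP3A7 mRNA by qRT-PCR, normalised to ACTB/GAPDH/POLR2A; bidirectional fit versus DMSO.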
# [12] = read-out: Apoptosis regulator Bcl-2 (Homo sapiens) (UniProt P10415); assay: LTEA_HepaRG_BCL2: Life Technologies and Expression Analysis (LTEA) Assay for Bcl-2 gene using HepaRG (AID 2283475)
# Outline: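 HepaRG, plated 48 h then switched to serum-free induction medium; dosed 48 h, 8 conc. (max 100 uM, half-log steps), duplicate, 0.5% DMSO. Lysis in RLT, RNA isolated, TaqMan qRT-PCR for BCL2; ACTB/GAPDH/POLR2A normalisation; bidirectional fit vs DMSO.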
# CYP2E1 (gene 1571) = assay: LTEA_HepaRG_CYP2E1: Life Technologies and Expression Analysis (LTEA) Assay for CYP2E1 using HepaRG (AID 2283485)
# Outline: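 Human liver line HepaRG, plated 48 h, then serum-free induction medium + chemical x 48 h; 8-pt CRC from 100 uM, half-log, 0.5% DMSO, n=2. Readout: CYP2E1 mRNA qRT-PCR vs ACTB/GAPDH/POLR2A; bidirectional fit vs DMSO.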
# [13] = read-out: Early growth response protein 1 (EGR1) transcription factor, EGR1 (gene 1958); assay: LTEA_HepaRG_EGR1: Life Technologies and Expression Analysis (LTEA) Assay for Early growth response protein 1 (EGR1) transcription factor using HepaRG (AID 2283490)
# Outline: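 Differentiated human HepaRG cells in serum-free induction medium were exposed in duplicate for 48 h to eight concentrations (top 100 uM, half-log steps) in 0.5% DMSO. EGR1 mRNA was quantified by qRT-PCR, normalized to ACTB, GAPDH and POLR2A, and fitted bidirectionally versus DMSO.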
# [14] = read-out: Ezrin (EZR), EZR (gene 7430); assay: LTEA_HepaRG_EZR: Life Technologies and Expression Analysis (LTEA) Assay for Ezrin (EZR) using HepaRG (AID 2283491)
# Outline: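 Differentiated human HepaRG cells, 48 h after plating, were exposed in serum-free induction medium for 48 hours to eight half-log concentrations up to 100 uM in 0.5% DMSO. EZR mRNA was measured by TaqMan qRT-PCR, normalized to ACTB, GAPDH and POLR2A, and fitted bidirectionally against DMSO.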
# Sequence of Cytochrome P450 2C19 (Homo sapiens) (P33261 whole entry, looked up): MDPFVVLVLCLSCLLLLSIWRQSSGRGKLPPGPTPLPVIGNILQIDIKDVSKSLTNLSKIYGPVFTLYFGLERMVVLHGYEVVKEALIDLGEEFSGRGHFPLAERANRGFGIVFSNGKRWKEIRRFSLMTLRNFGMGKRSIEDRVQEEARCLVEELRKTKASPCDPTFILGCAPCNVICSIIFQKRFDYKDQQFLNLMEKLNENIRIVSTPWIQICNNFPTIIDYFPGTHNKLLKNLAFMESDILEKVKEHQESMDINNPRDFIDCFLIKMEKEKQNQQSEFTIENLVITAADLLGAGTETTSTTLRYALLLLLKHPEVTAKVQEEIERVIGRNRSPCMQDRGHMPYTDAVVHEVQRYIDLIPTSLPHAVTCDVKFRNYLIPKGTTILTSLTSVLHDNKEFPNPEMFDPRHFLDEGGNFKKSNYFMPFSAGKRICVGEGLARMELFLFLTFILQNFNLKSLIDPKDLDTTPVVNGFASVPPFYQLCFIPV
# Sequence of Cytochrome P450 3A4 (Homo sapiens) (P08684 whole entry, looked up): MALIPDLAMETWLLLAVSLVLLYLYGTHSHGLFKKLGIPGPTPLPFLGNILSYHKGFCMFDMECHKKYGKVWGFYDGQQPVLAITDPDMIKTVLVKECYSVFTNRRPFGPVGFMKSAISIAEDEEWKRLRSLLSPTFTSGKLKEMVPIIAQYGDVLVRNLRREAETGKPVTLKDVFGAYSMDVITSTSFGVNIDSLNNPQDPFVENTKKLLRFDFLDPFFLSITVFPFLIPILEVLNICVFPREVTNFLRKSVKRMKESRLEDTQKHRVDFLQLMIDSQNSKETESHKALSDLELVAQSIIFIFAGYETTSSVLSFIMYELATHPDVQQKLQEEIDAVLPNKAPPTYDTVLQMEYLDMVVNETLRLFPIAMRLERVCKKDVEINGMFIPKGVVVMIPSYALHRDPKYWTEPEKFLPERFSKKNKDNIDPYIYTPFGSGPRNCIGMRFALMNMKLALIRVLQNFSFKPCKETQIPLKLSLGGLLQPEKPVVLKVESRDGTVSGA
# Sequence of Cytochrome P450 3A7 (Homo sapiens) (P24462 whole entry, looked up): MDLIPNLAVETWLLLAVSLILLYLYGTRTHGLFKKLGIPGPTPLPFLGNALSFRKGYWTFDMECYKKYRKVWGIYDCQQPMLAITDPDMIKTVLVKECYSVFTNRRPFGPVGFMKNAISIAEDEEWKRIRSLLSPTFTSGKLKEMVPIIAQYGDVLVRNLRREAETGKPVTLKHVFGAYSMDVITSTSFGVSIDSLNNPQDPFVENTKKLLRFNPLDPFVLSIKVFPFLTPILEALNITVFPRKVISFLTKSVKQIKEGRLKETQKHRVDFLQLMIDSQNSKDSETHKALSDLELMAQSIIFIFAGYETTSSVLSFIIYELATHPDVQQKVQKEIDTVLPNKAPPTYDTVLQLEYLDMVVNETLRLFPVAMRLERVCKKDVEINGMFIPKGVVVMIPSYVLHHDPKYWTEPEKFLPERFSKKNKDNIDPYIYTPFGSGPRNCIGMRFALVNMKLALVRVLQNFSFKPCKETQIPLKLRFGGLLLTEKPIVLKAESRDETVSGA
# Sequence of Apoptosis regulator Bcl-2 (Homo sapiens) (P10415 whole entry, looked up): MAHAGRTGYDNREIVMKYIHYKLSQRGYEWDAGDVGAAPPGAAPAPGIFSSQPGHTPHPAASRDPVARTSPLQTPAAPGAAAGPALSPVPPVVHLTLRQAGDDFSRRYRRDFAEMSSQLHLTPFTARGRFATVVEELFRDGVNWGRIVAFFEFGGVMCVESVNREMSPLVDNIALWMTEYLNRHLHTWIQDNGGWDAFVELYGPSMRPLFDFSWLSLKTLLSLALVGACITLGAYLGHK
structure (smiles),measurement,setting,value
C[C@]12CC[C@@H]3c4ccc(O)cc4C[C@@H](CCCCCCCCCS(=O)CCCC(F)(F)C(F)(F)F)[C@H]3[C@@H]1CC[C@@H]2O (stereo partly specified),AC50,BCL2L11 (gene 10018),0.0755 µM (active)
same,AC50,[1],50 µM (active)
same,AC50,[2],0.0682 µM (active)
same,outcome,[3],inactive
same,outcome,[4],inactive
same,outcome,[5],inactive
same,AC50,[6],29.9 µM (active)
same,AC50,[7],26 µM (active)
same,AC50,CYP2C8 (gene 1558),32.6 µM (active)
same,AC50,CYP2C9 (gene 1559),28.7 µM (active)
same,AC50,CYP4A11 (gene 1579),30.9 µM (active)
same,AC50,[8],31.1 µM (active)
same,AC50,[9],9.92 µM (active)
same,AC50,[10],0.0848 µM (active)
same,AC50,[11],24.9 µM (active)
OB(O)O,outcome,BCL2L11 (gene 10018),inactive
same,outcome,[1],inactive
same,outcome,[12],inactive
same,outcome,[2],inactive
same,outcome,[3],inactive
same,outcome,[4],inactive
same,outcome,[5],inactive
same,outcome,[6],inactive
same,outcome,[7],inactive
same,outcome,CYP2C8 (gene 1558),inactive
same,outcome,CYP2C9 (gene 1559),inactive
same,outcome,CYP2E1 (gene 1571),inactive
same,outcome,CYP4A11 (gene 1579),inactive
same,outcome,[8],inactive
same,outcome,[9],inactive
same,outcome,[10],inactive
same,outcome,[11],inactive
CCCCOC(=O)C(C)Oc1ccc(Oc2ccc(C(F)(F)F)cn2)cc1 (stereo unspecified),outcome,BCL2L11 (gene 10018),inactive
same,outcome,[1],inactive
same,outcome,[2],inactive
same,outcome,[3],inactive
same,outcome,[4],inactive
same,outcome,[5],inactive
same,outcome,[6],inactive
same,outcome,[7],inactive
same,outcome,CYP2C8 (gene 1558),inactive
same,outcome,CYP2C9 (gene 1559),inactive
same,outcome,CYP4A11 (gene 1579),inactive
same,outcome,[8],inactive
same,outcome,[9],inactive
same,outcome,[10],inactive
same,outcome,[13],inactive
same,outcome,[14],inactive
same,outcome,[11],inactive
N[C@@H](Cc1cc(I)c(Oc2ccc(O)c(I)c2)c(I)c1)C(=O)O,outcome,BCL2L11 (gene 10018),inactive
same,AC50,[1],69.9 µM (active)
same,outcome,[2],inactive
same,outcome,[3],inactive
same,outcome,[5],inactive
same,AC50,[6],40 µM (active)
same,AC50,[7],61.6 µM (active)
same,AC50,CYP2C8 (gene 1558),46.8 µM (active)
same,AC50,CYP4A11 (gene 1579),7.94 µM (active)
same,AC50,[9],49.7 µM (active)
same,outcome,[10],inactive
CCOC(=O)COc1cc(-n2ncc(C(F)(F)F)c(C)c2=O)c(F)cc1Cl,outcome,BCL2L11 (gene 10018),inactive
same,outcome,[1],inactive
same,outcome,[12],inactive
same,outcome,[3],inactive
same,outcome,[4],inactive
same,outcome,[5],inactive
same,AC50,[6],50 µM (active)
same,outcome,[7],inactive
same,outcome,CYP2C8 (gene 1558),inactive
same,outcome,CYP2C9 (gene 1559),inactive
same,outcome,CYP4A11 (gene 1579),inactive
same,AC50,[8],50 µM (active)
same,outcome,[9],inactive
same,outcome,[10],inactive
same,outcome,[13],inactive
same,AC50,[11],28.9 µM (active)
